Screening results: PubChem, National Center for Advancing Translational Sciences (NCATS)
This is a sample that favours compounds with a hit; in the whole collection about 10% have one here.
CtBP-E1A blk – blocks the CtBP interaction with E1A; AlphaScreen GST-E1A/His-CtBP binding, 1536-well; stronger effect = lower value; activity change, % (no concentration beside the values); 340,000 tested, 0.49% active; AID 651724; in the data active means activity change below about -65%; inconclusive means mostly about -30% to -63%; further: on the % scale 0 is the no-effect control and ±100 the full control effect
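GST-E1A and His-tagged CtBP (125 nM each as 5X stock) were preincubated with pin-transferred compound for 2 h at 37 °C in the dark, then glutathione donor and nickel acceptor beads were added for 1 h before AlphaScreen reading.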
HP1b binding inh – HP1-beta chromodomain-methylated histone interaction inhibition; AlphaScreen HP1-beta / biotin-H3K9me3 peptide binding; Potency, µM (series often up to 114 µM), without a hit: at the highest dose activity change, negative = inhibition, usual class: inhibitors; 390,000 tested, 0.56% active; AID 540317; further: potency means the concentration at half of the fitted maximal effect; nearly all actives have a fitted effect of over 70% in size
Target sequence (P83916 whole entry, looked up): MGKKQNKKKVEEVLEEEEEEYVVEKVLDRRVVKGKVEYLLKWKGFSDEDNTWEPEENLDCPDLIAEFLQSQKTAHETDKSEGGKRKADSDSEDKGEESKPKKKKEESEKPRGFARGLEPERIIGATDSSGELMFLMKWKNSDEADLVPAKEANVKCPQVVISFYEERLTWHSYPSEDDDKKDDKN
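Compound inhibition of the preformed complex between 50 nM HP1-beta and 50 nM biotinylated H3K9me3 peptide was read by AlphaScreen. Buffer was PBS pH 7.4 with 0.01% Tween-20. Incubations ran 30 min at room temperature, with 10 ug/mL donor/acceptor beads.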
JMJD2A Tudor inh – blocks the human JMJD2A Tudor domain; O75164; 390,000 tested, 4.4% active; AlphaScreen JMJD2A-Tudor / H3K4me3 peptide binding; Potency, µM (titrated, usually from 114 µM), for the others: at the highest dose activity change, negative = inhibition, hits mostly inhibitors; AID 504339; further: potency means the concentration at half of the fitted maximal effect; on the % scale 0 is the no-effect control and ±100 the full control effect; nearly all actives have a fitted effect of over 50% in size
BAZ2B block – BAZ2B (human) inhibition. Q9UIF8. 360,000 tested, 4.4% active. AID 504333. AlphaScreen BAZ2B-H3K14Ac peptide displacement. Potency, µM (top dose mostly 114 µM), without a hit: at the top dose activity change, negative = inhibition, most hits filed as inhibitors; further: potency means the concentration at half of the fitted maximal effect; on the % scale 0 is the no-effect control and ±100 the full control effect; nearly all actives have a fitted effect of over 60% in size
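Multi-concentration screen (max 110 uM) measuring displacement of acetylated histone H3 peptide from BAZ2B by AlphaScreen, using 50 nM protein, 50 nM peptide and 10 ug/mL streptavidin donor plus Ni-chelate acceptor beads.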
Six1-Eya2 blk – blocks human Six1 binding to Eya2 | Q15475+O00167 | activity change, % (concentration not given with the values) | AlphaScreen GST-Six1/His-Eya2 binding, biochemical; stronger effect = lower value | AID 651725 | 360,000 tested, 0.56% active; in the data active means activity change below about -65%; inconclusive means mostly about -30% to -63%; further: on the % scale 0 is the no-effect control and ±100 the full control effect
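AlphaScreen luminescence read after one hour at 37 °C in darkness. Pin-transferred compounds met GST-Six1 and His-Eya2 protein (5X stock 250 nM/500 nM) plus glutathione donor and Ni-chelate acceptor beads (5X, 50 ug/mL).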
G9a inh – blocks human histone lysine methyltransferase G9a | Q96KQ7 | G9a H3K9 monomethylation, AlphaScreen, 2 h | Potency, µM (doses to about 102 µM), inactives show at the highest dose activity, negative = inhibition, hits mostly inhibitors | 350,000 tested, 8.8% active | AID 504332; further: potency means the concentration at half of the fitted maximal effect; on the % scale 0 is the no-effect control and ±100 the full control effect; nearly all actives have a fitted effect of over 75% in size
Target sequence (Q96KQ7 913-1193 limits assumed): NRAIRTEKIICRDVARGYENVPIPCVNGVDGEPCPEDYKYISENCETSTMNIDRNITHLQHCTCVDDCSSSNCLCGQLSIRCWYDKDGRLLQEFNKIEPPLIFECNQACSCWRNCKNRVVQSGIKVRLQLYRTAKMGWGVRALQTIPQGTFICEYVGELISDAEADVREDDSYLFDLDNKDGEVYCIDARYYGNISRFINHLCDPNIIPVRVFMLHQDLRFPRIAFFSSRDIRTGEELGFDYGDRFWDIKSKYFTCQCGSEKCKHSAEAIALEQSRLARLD
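Chemiluminescent proximity detection of H3K9 monomethylation, read after 10 min bead incubation in the dark. Reaction: 20 nM G9a, 500 nM biotin-H3K9 peptide, 20 uM SAM cofactor, 2 h, room temperature, following 15 min enzyme-compound preincubation.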
* hit, by the source's call; ? = inconclusive; / = not tested or not shown; [ ] = remark or other dose. Unless noted, the call rests on the fitted dose curve; in most records, active means well fitted inhibition curve with a large enough effect; inconclusive means small, poorly fitted or top-dose-only effect; inactive means no such curve, though single readings can be large or run the other way.

SMILES	CtBP-E1A blk	HP1b binding inh	JMJD2A Tudor inh	BAZ2B block	Six1-Eya2 blk	G9a inh
Cc1ccccc1-c1noc(-c2ccccc2OCC(=O)Nc2ccccc2[N+](=O)[O-])n1	/	-11%	20µM*	?	/	14µM*
COCc1c(C(=O)NCc2ccccc2CN2CCCC2)oc2ccccc12	15	39%	-14%	0%	4	23%[12.7 µM]
CSc1ccc(-c2sc(Nc3ccccc3)n[n+]2-c2ccccc2)cc1	-28	-27%	56µM*	45µM*	?	35µM*
Cc1ccc(NC(=O)C2CCCN(S(=O)(=O)c3c(C)n[nH]c3C)C2)cc1C (stereo not drawn)	/	41%	7%	/	/	1%[59 µM]
COc1ccc(C(CC(=O)NCc2ccccc2)Sc2n[nH]c(-c3ccccc3)n2)cc1 (stereo not drawn)	/	43%	-9%	4%	-6	1%
O=C(N/N=C/c1ccncc1)c1cc([N+](=O)[O-])cc([N+](=O)[O-])c1O	-17	24%	79µM*	?	-11	?
Cc1ccc(NC2CC(=O)N(c3ccc(C)cc3)C2=O)cc1 (stereo not drawn)	-3	-24%	8%[11.4 µM]	6%	-7	-3%
NC(=O)c1ccccc1NC(=O)CSC1=NCCS1	8	55%	-2%	-18%	4	50µM*
Cc1ccc(CC(CC(=O)O)C(=O)Nc2ccc(Cl)cc2)cc1 (stereo not drawn)	/	17%	-14%	-27%	7	-7%
Cc1ccc(NC(=O)Cn2nc(Cc3ccncc3)c3ccccc3c2=O)c(Cl)c1	/	62%	?	71µM*	/	-39%[59 µM]
O=C(NCc1nc2ccccc2[nH]1)c1ccc(Cl)c(S(=O)(=O)N2CCCC2)c1	-3	18%	-29%	-21%	-7	35µM*
COc1cccc(Cn2c(=O)n(CCc3ccccc3)c(=O)c3c2c2cc(OC)ccc2n3C)c1	/	29%	3%	0%	/	?
Cc1nn(CCOc2ccccc2Cl)c(C)c1[N+](=O)[O-]	-11	10%	-8%	4%	8	50µM*
O=C(c1cccc2ccccc12)N1CCN(S(=O)(=O)c2ccccc2)CC1	/	78%	-18%	/	/	/
Clc1ccc(-c2csc(N/N=C\c3cccnc3)n2)cc1	-8	31%	-2%	-29%	-3	10µM*
COc1cc(OC)c2c(c1)C(=O)OC2c1cc(OC)c(OC)cc1C (stereo not drawn)	/	10%	-13%	/	/	/
O=C(CCN1CCCCCC1)Nc1ccccc1F	1	24%	-6%	/	-2	/
Cc1ccc(C)c(N2CCN(c3ccc([N+](=O)[O-])cn3)CC2)c1	-7	11%	-32%	-11%	-2	5%
COc1cc(NCc2ccc3nc(N)nc(N)c3c2C)cc(OC)c1OC	/	/	/	/	/	10µM*
O=C(Cc1ccc(Br)cc1)Nc1ccccc1N1CCCC1	-15	-3%	?	?	-24	50µM*
COc1cc(OC)c(NC(=O)Cn2cnc3c(nc4n3CCCCC4)c2=O)cc1Cl	/	26%	-1%	-1%	/	10%[59 µM]
CCNc1ncc2nc(-c3ccccc3)c(=O)n(C)c2n1	/	/	/	/	/	5%[0.501 µM]
COc1ccc(C2=NOC(C)(c3nnc(-c4ccc(F)cc4)o3)C2)cc1 (stereo not drawn)	/	50%	4%	3%	0	5%[12.7 µM]
